Results: PubChem BioAssay AID1159580 (chemical genetic matrix, 2015)
The whole screen tested about 5,500 compounds, of which about 2,000 (36%) were called active. About 18% were inconclusive and are not listed. Cut-off read from the data, not from the text of the source: active = normalized growth mostly below about 0.91 (no sharp cut-off); inconclusive = no clear call, values can overlap the other calls; inactive = mostly above about 0.92. The list shows a part of the results.

Assay: chemical genetic growth profiling, strain panel (AID 1159580);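 note: tested at 20 µM; growth read once vehicle control cultures reached saturation at 30 °C; 1 = growth at the plate median or of vehicle wells; lower values mean less growth of the strain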
Details: growth OD

Measured: normalized growth

CN1CCC(=C2c3ccccc3Sc3ccccc32)CC1
inactive: S. cerevisiae deletion strains, locus YJR075W, strain HOC1, stronger effect = lower value 0.935 | S. cerevisiae deletion strains, locus YKL009W, strain mrt4, stronger effect = lower value 0.982 | S. cerevisiae deletion strains, locus YKL068W, stronger effect = lower value 1 | S. cerevisiae deletion strains, locus YKL085W, strain MDH1 (second series), stronger effect = lower value 0.999 | S. cerevisiae deletion strains, locus YKL085W, strain MDH1, stronger effect = lower value 0.999 | S. cerevisiae deletion strains, locus YKL160W, strain elf1, stronger effect = lower value 1 | S. cerevisiae deletion strains, locus YKL190W, strain CNB1, stronger effect = lower value 1 | S. cerevisiae deletion strains, locus YKR001C, strain vps1, stronger effect = lower value 0.996 | S. cerevisiae deletion strains, locus YKR026C, strain gcn3, stronger effect = lower value 1.03 | S. cerevisiae deletion strains, locus YKR091W, strain srl3, stronger effect = lower value 1.03 | S. cerevisiae deletion strains, locus YLL001W, strain dnm1, stronger effect = lower value 1.03 | S. cerevisiae deletion strains, locus YLL026W, stronger effect = lower value 1.02 | S. cerevisiae deletion strains, locus YLL041C, strain sdh2, stronger effect = lower value 1.01 | S. cerevisiae deletion strains, locus YLR027C, strain aat2, stronger effect = lower value 1.02 | S. cerevisiae deletion strains, locus YLR058C, strain SHM2, stronger effect = lower value 1 | S. cerevisiae deletion strains, locus YLR102C, strain apc9, stronger effect = lower value 1.01 | S. cerevisiae deletion strains, locus YLR113W, strain HOG1, stronger effect = lower value 0.979 | S. cerevisiae deletion strains, locus YLR221C, strain rsa3, stronger effect = lower value 1 | S. cerevisiae deletion strains, locus YLR258W, strain gsy2, stronger effect = lower value 1.04 | S. cerevisiae deletion strains, locus YLR262C, strain YPT6 (second series), stronger effect = lower value 1.13 | S. cerevisiae deletion strains, locus YLR268W, strain sec22, stronger effect = lower value 1.06 | S. cerevisiae deletion strains, locus YLR320W, strain mms22, stronger effect = lower value 1.01 | S. cerevisiae deletion strains, locus YLR330W, strain CHS5, stronger effect = lower value 0.994 | S. cerevisiae deletion strains, locus YLR342W, strain FKS1 (second series), stronger effect = lower value 0.859 | S. cerevisiae deletion strains, locus YLR342W, strain FKS1, stronger effect = lower value 1.03 | S. cerevisiae deletion strains, locus YLR357W, strain rsc2, stronger effect = lower value 1.04 | S. cerevisiae deletion strains, locus YLR370C, strain arc18, stronger effect = lower value 1.02 | S. cerevisiae deletion strains, locus YLR371W, strain rom2, stronger effect = lower value 1.02 | S. cerevisiae deletion strains, locus YLR384C, strain iki3, stronger effect = lower value 1.02 | S. cerevisiae deletion strains, locus YLR418C, strain cdc73, stronger effect = lower value 0.874 | S. cerevisiae deletion strains, locus YML016C, strain PPZ1, stronger effect = lower value 0.998 | S. cerevisiae deletion strains, locus YML032C, strain rad52, stronger effect = lower value 1.01 | S. cerevisiae deletion strains, locus YML120C, strain ndi1, stronger effect = lower value 0.985 | S. cerevisiae deletion strains, locus YML124C, strain tub3, stronger effect = lower value 1.02 | S. cerevisiae deletion strains, locus YMR058W, strain fet3, stronger effect = lower value 1.01 | S. cerevisiae deletion strains, locus YMR078C, strain ctf18, stronger effect = lower value 1 | S. cerevisiae deletion strains, locus YMR125W, strain sto1, stronger effect = lower value 1.03 | S. cerevisiae deletion strains, locus YMR129W, stronger effect = lower value 1.01 | S. cerevisiae deletion strains, locus YMR205C, strain PFK2, stronger effect = lower value 1.06 | S. cerevisiae deletion strains, locus YMR223W, strain ubp8, stronger effect = lower value 0.962 | S. cerevisiae deletion strains, locus YMR231W, strain pep5, stronger effect = lower value 1.02 | S. cerevisiae deletion strains, locus YMR263W, strain SAP30, stronger effect = lower value 0.969 | S. cerevisiae deletion strains, locus YMR307W, strain GAS1, stronger effect = lower value 1.05 | S. cerevisiae deletion strains, locus YNL067W, strain RPL9B, stronger effect = lower value 0.997 | S. cerevisiae deletion strains, locus YNL071W, strain lat1, stronger effect = lower value 1.01 | S. cerevisiae deletion strains, locus YNL128W, strain TEP1, stronger effect = lower value 1.01 | S. cerevisiae deletion strains, locus YNL153C, strain GIM3, stronger effect = lower value 0.982 | S. cerevisiae deletion strains, locus YNL183C, strain NPR1, stronger effect = lower value 0.892 | S. cerevisiae deletion strains, locus YNL209W, strain ssb2, stronger effect = lower value 1 | S. cerevisiae deletion strains, locus YNL233W, strain BNI4, stronger effect = lower value 1 | S. cerevisiae deletion strains, locus YNL248C, strain rpa49, stronger effect = lower value 0.958 | S. cerevisiae deletion strains, locus YNL250W, strain rad50, stronger effect = lower value 1.01 | S. cerevisiae deletion strains, locus YNL271C, strain bni1, stronger effect = lower value 1.02 | S. cerevisiae deletion strains, locus YNL298W, strain CLA4, stronger effect = lower value 1 | S. cerevisiae deletion strains, locus YNL307C, strain MCK1, stronger effect = lower value 0.993 | S. cerevisiae deletion strains, locus YNL322C, strain KRE1 (second series), stronger effect = lower value 1.03 | S. cerevisiae deletion strains, locus YNL322C, strain KRE1, stronger effect = lower value 1.01 | S. cerevisiae deletion strains, locus YNR049C, strain mso1, stronger effect = lower value 1.02 | S. cerevisiae deletion strains, locus YNR052C, strain pop2, stronger effect = lower value 0.973 | S. cerevisiae deletion strains, locus YOL006C, strain TOP1, stronger effect = lower value 0.879 | S. cerevisiae deletion strains, locus YOL012C, strain htz1 0.875 | S. cerevisiae deletion strains, locus YOL147C, strain pex11, stronger effect = lower value 1.01 | S. cerevisiae deletion strains, locus YOR001W, strain rrp6, stronger effect = lower value 0.97 | S. cerevisiae deletion strains, locus YOR061W, strain CKA2, stronger effect = lower value 1.01 | S. cerevisiae deletion strains, locus YOR069W, strain VPS5, stronger effect = lower value 0.996 | S. cerevisiae deletion strains, locus YOR070C, strain gyp1, stronger effect = lower value 1.02 | S. cerevisiae deletion strains, locus YOR080W, strain dia2, stronger effect = lower value 1.03 | S. cerevisiae deletion strains, locus YOR083W, strain WHI5, stronger effect = lower value 0.96 | S. cerevisiae deletion strains, locus YOR106W, strain vam3, stronger effect = lower value 0.966 | S. cerevisiae deletion strains, locus YOR136W, strain idh2, stronger effect = lower value 1.04 | S. cerevisiae deletion strains, locus YOR144C, strain elg1, stronger effect = lower value 1.01 | S. cerevisiae deletion strains, locus YOR184W, strain ser1, stronger effect = lower value 1.03 | S. cerevisiae deletion strains, locus YOR231W, strain MKK1, stronger effect = lower value 0.99 | S. cerevisiae deletion strains, locus YOR265W, strain rbl2, stronger effect = lower value 1.02 | S. cerevisiae deletion strains, locus YOR270C, strain vph1, stronger effect = lower value 0.933 | S. cerevisiae deletion strains, locus YOR290C, strain snf2, stronger effect = lower value 0.973 | S. cerevisiae deletion strains, locus YOR316C, strain cot1, stronger effect = lower value 1.01 | S. cerevisiae deletion strains, locus YPL051W, strain arl3, stronger effect = lower value 0.974 | S. cerevisiae deletion strains, locus YPL055C, strain LGE1, stronger effect = lower value 0.958 | S. cerevisiae deletion strains, locus YPL078C, strain atp4, stronger effect = lower value 0.983 | S. cerevisiae deletion strains, locus YPL106C, strain sse1, stronger effect = lower value 1.09 | S. cerevisiae deletion strains, locus YPL240C, strain hsp82, stronger effect = lower value 1.02 | S. cerevisiae deletion strains, locus YPL241C, strain CIN2, stronger effect = lower value 1 | S. cerevisiae deletion strains, locus YPL256C, strain CLN2, stronger effect = lower value 0.995 | S. cerevisiae deletion strains, locus YPR119W, strain clb2, stronger effect = lower value 1.01 | S. cerevisiae deletion strains, locus YPR141C, strain kar3, stronger effect = lower value 1.01 | S. cerevisiae deletion strains, locus YPR163C, strain tif3, stronger effect = lower value 0.993 | S. cerevisiae deletion strains, locus YPR167C, strain met16, stronger effect = lower value 1.01 | S. cerevisiae deletion strains, strain wtn01, stronger effect = lower value 1.02 | S. cerevisiae strains, strain wild type, stronger effect = lower value 0.993
active: S. cerevisiae deletion strains, locus YLR039C, strain RIC1, stronger effect = lower value 1.34 [resistant] | S. cerevisiae deletion strains, locus YLR262C, strain YPT6, stronger effect = lower value 1.44 [resistant]
